The list is not random: actives were taken first. Their share in the collection is about 10%.
G9a inh = qHTS Assay for Inhibitors of Histone Lysine Methyltransferase G9a | AID 504332, 2011 | Potency, µM (titrated, usually from 102 µM), inactives show at the top dose activity, negative = inhibition, actives largely listed as inhibitors | G9a H3K9 monomethylation, AlphaScreen, 2 h | Histone-lysine N-methyltransferase EHMT2 (Homo sapiens), Q96KQ7 | 8.8% of 350,000 active; also: potency is read from the fitted curve at half-maximal effect; nearly all actives have a fitted effect of over 75% in size
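Step 1: enzyme (final 20 nM) with compound, 15 min RT. Step 2: substrate peptide 500 nM and SAM 20 uM, 2 h RT. Step 3: anti-H3K9me1 antibody and AlphaScreen beads, 10 min, then plate read.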
PLK1 PBD block = qHTS for Inhibitors of PLK1-PDB (polo-like kinase 1 - polo-box domain): Primary Screen; 2.8% of 360,000 active; Plk1 PBD binding of FITC phosphopeptide, fluorescence polarization; AID 720504, 2013; Potency, µM, without a hit: max response, negative = inhibition, hits mostly inhibitors; also: potency is read from the fitted curve at half-maximal effect; series mostly up to about 57 µM; nearly all actives have a fitted effect of over 65% in size
Target sequence (P53350 whole entry, looked up, the tested form may be a part): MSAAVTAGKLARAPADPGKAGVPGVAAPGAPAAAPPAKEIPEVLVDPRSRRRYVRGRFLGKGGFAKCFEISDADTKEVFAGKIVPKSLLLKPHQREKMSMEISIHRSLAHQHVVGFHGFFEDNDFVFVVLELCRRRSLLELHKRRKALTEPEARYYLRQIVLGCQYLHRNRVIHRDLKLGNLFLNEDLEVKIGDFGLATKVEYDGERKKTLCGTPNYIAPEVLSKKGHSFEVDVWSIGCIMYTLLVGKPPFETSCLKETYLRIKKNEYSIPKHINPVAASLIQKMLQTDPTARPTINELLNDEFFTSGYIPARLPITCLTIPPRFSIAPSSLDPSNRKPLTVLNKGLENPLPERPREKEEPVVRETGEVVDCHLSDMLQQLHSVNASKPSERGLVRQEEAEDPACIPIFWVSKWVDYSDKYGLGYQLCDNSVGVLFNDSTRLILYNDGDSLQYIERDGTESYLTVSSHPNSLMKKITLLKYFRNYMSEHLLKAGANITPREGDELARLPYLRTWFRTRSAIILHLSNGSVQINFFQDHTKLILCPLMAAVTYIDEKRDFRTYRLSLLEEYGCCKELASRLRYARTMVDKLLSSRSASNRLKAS
Mm-Cpn inhibitor = Inhibitors of TCP-1 ring complex (TRiC) of Methanococcus maripaludis (MmCpn): qHTS | Potency, µM (highest dose often 76.9 µM), for inactives: at the highest dose activity, negative = inhibition, most hits filed as inhibitors | Chaperonin Mm-Cpn (Methanococcus maripaludis) | AID 504842, 2011 | purified Mm-Cpn ATPase, ADP Transcreener TR-FRET | 0.031% of 330,000 active; also: potency is read from the fitted curve at half-maximal effect; nearly all actives have a fitted effect of over 80% in size
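ATPase read-out: TR-FRET ADP immunoassay (anti-ADP Eu cryptate vs ADP-d2), ex 320 nm, em 590/665 nm; signal drops as ADP forms. Enzyme 25 nM, ATP 10 uM, 30 min at 37°C after 10 min compound preincubation.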
VDR inh = Inhibitors of the vitamin D receptor (VDR): qHTS. Vitamin D3 receptor (Homo sapiens), P11473. VDR-SRC2-3 peptide fluorescence polarization, 2 h. Potency, µM, without a hit: max response, negative = inhibition, hits mostly inhibitors. 0.93% of 400,000 active. AID 504847, 2011; also: potency is read from the fitted curve at half-maximal effect
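Measured by FP: displacement of SRC2-3 coactivator peptide from VDR by library compounds, following a two-hour ambient incubation.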
Sfp inh = qHTS Assay for Inhibitors of Bacillus subtilis Sfp phosphopantetheinyl transferase (PPTase) | 4'-phosphopantetheinyl transferase ffp (Bacillus subtilis), Q9F4F7 | Biochemical Sfp PPTase activity, qHTS | Potency, µM, inactives show largest response in the series, negative = inhibition, hits mostly inhibitors | 3.5% of 310,000 active | AID 1490, 2009;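 also: the enzyme is Sfp with the accession as filed and its product quenches rhodamine fluorescence; potency is read from the fitted curve at half-maximal effect; 0% = enzyme reaction without inhibitor and -100% = no enzyme wells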
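Sfp 15 nM + cpd, 15 min RT; start w/ rhodamine-CoA 5 uM, BHQ-2-YbbR 12.5 uM (final); 50 mM Hepes pH 7.6, 10 mM MgCl2, 0.01% NP-40, 0.01% BSA; read 525/598 nm at 0 and 30 min.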
CCT modulator = High-Throughput Screening for Modulators of Cytosolic Chaperonin Activity. purified chaperonin ATPase assay, HTRF ADP detection, 30 min. 0.3% of 360,000 active. activity change, % (test concentration not listed), hits read low. AID 651819, 2012; in the data active = activity change below about -30%
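ATPase activity: ADP formed was measured by HTRF Transcreener (665/615 nm ratio) after 30 min at 37 deg C with 10 uM ATP. Compounds screened at one 76 uM concentration against 40 or 20 nM TRiC in Tris pH 7.4/KCl/MgCl2/DTT buffer.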
The depositor's hits bear a star; ? = inconclusive; / = not tested or not shown; [ ] = dose if it differs, or a comment. Unless noted, calls follow the shape of the dose curve; as a rule, active = well fitted curve in the direction sought with a large enough effect; inconclusive = small, poorly fitted or top-dose-only effect, or another doubt; inactive = no such curve, though single readings can be large; an effect the other way counts as inactive or inconclusive. Unless noted, % is scaled to controls: 0 for no effect and ±100 for the full control effect.

SMILES	G9a inh	PLK1 PBD block	Mm-Cpn inhibitor	VDR inh	Sfp inh	CCT modulator
Cc1cc(C(=O)N/N=C/c2ccco2)n[nH]1	5.4%	-7.3%	3.8%	-8.5%	-8.8%	-0.7
Cc1onc(-c2c(Cl)cccc2Cl)c1C(=O)N[C@H]1C(=O)N2[C@H]1SC(C)(C)[C@H]2C(=O)O	32.3%[21.5 µM]	/	/	-0.3%	-1.1%	/
O=C(c1ccco1)N1CCN(C(=O)c2ccc(Cn3cc(Br)cn3)o2)CC1	50.1µM*	-14.0%	-1.7%	-0.6%	-0.7%	1.3
Clc1cccc(Cl)c1NC1=NCCC1	-14.7%	-8.0%	-0.7%	23.5%	18.4%	-0.2
O=[N+]([O-])c1ccccc1Nc1cccc(F)c1	/	4.0%	/	-0.7%	/	-0.4
O=C1c2ccccc2-c2onc3c(Br)cc(NC4CCCCC4)c1c23	-32.9%[59 µM]	/	/	-18.7%	/	/
COCCCN(C(=S)Nc1cc(Cl)cc(Cl)c1)C(C)c1ccncc1 (configuration not stated)	?	21.2µM*	1.4%	?	25.1µM*	1.0
Cc1ccc(-c2csc(=S)n2CC(=O)OCC(=O)NCc2ccco2)cc1	-16.1%[59 µM]	-15.9%	-3.3%	-11.7%	22.4µM*	1.4
O=C(c1ccc(F)cc1)N1CCN(Cc2ccccc2Br)CC1	10µM*	-1.5%	-1.6%	-10.7%	?	-3.0
COCCn1cnc2c1-c1ccc(OC)c(c1)OC/C=C\COc1cccc-2c1	/	/	/	-14.5%	-25.0%	/
CCOC(=O)C1=NO[C@@]2(C=C(Br)C3(OCCCO3)[C@H]3O[C@H]32)C1	/	/	/	/	1.7%	/
N#CC1=C(N)Nc2nc3ccccc3n2C1c1ccc(Cl)cc1 (configuration not stated)	0.631µM*	4.1%	?	-3.3%	2.8%	-0.4
COc1cc(-c2nc(S(=O)(=O)c3ccc(C)cc3)c(N(C)C)o2)cc(OC)c1OC	3.55µM*	-0.1%	-0.9%	0.5%	56.2µM*	-1.6
CS(=O)(=O)c1ccccc1C(=O)Nc1cc2c(cc1C(=O)O)OCCCO2	50.1µM*	?	0.6%	6.8%	18.5%	-0.8
CCOC(=O)C1=C(N)OC2=C(C(=O)CC(C)(C)C2)C1c1ccco1 (configuration not stated)	22.4µM*	-11.5%	-0.7%	-14.2%	2.1%	-3.1
CC(C)(C)c1ccc(S(=O)(=O)c2cnc(SCC(=O)Nc3ccc4c(c3)OCCO4)[nH]c2=O)cc1	-36.0%[59 µM]	/	/	0.5%	/	/
COc1ccc(N2CCN(S(=O)(=O)CCNC(=O)COc3ccccc3F)CC2)cc1	?	/	/	5.1%	/	/
CCCS(=O)(=O)c1nc(S(=O)(=O)c2ccc(C)cc2)c(NC)s1	34.2%[59 µM]	/	/	8.3%	/	/
O=C1NC2=C(CCc3ccccc32)C(c2ccc(Br)cc2)N1 (configuration not stated)	35.5µM*	?	0.4%	-12.4%	-21.7%	-2.0
COc1cc(CNCc2ccccn2)ccc1OCc1c(Cl)cccc1Cl	-37.0%	3.6%	1.9%	14.1%	39.8µM*	0.5
O=C(COC(=O)C(O)c1ccccc1)c1ccc2c(c1)OCCO2 (configuration not stated)	14.0%[59 µM]	-0.9%	-1.2%	-1.8%	-0.8%	-38.7*
COc1ccc(CN2CCN(C(=O)c3ccco3)CC2)cc1	15.0%[59 µM]	-9.2%	-1.7%	-14.5%	6.4%	-2.1
Cc1c(Cl)cccc1NC(=O)N1CCN(C(=O)c2ccco2)CC1	/	16.8µM*	0.9%	-25.3%	15.6%	-4.2
COc1cc(COCC(O)CN2CCN(CCN3C(=O)c4cccc5cccc(c45)C3=O)CC2)cc(OC)c1OC (configuration not stated)	?	-12.8%	0.7%	5.1%	-11.1%	1.8
